Screens (PubChem BioAssay)
A selection: hits, their analogues and other compounds. The true share with any hit is near 0.37%.
Rab7 wt GTP bind – modulators of GTP binding to Rab7, primary screen, biochemical, wildtype, multiplex bead flow cytometry | 190,000 compounds, 0.055% hits | GST-Rab7 beads, fluorescent GTP binding; actives lie on both sides; untreated = 100%, excess cold GTP = 0% | GTP binding activity (percent of control), % at 10 µM;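 active = fluorescent GTP binding to Rab7 beads changed by at least 20 points from the 100% baseline, either direction, mostly lower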;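 note: median green fluorescence of bound Bodipy-FL-GTP per Rab7 bead population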
Rab2 wt GTP – modulators of GTP binding to Rab2A wildtype, primary screen, biochemical, dog, bead-based flow cytometry, multiplex. 190,000 compounds, 0.19% hits. GST-Rab2 wt beads, Bodipy-GTP binding. GTP binding activity, % at 10 µM;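 active = GTP binding activity at least 20 points away from 100%, either lowered or raised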
Cdc42 wt – modulators of GTP binding to wildtype Cdc42, primary screen, biochemical, multiplex bead flow cytometry, Bodipy-GTP; Cell division control protein 42 homolog (Homo sapiens), P60953; GST-Cdc42 beads; actives lie on both sides; percent activity (GTP binding), % at 10 µM; 190,000 compounds, 0.2% hits; AID 761, 2007;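 active = percent activity GTP binding at least 20 points away from the 100% baseline, either down as inhibitor or up as activator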;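 note: median bead fluorescence of bound Bodipy-FL-GTP at 100 nM; below 100% means less GTP binding so inhibitor and above means activator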
Rac1 wt GTP bind – wildtype Rac1 GTP binding modulators, primary screen, biochemical, GST-Rac1 beads, flow cytometry, multiplex; Ras-related C3 botulinum toxin substrate 1 (Homo sapiens), P63000; fluorescent GTP binding; actives lie on both sides; 0 = cold GTP competed, 100 = untreated; GTP binding activity (% of control), % at 10 µM; 190,000 compounds, 0.27% hits; AID 757, 2007;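 active = GTP binding activity at least 20 points away from the 100% control level, either lower or higher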
HRas wt GTP bind – modulators of GTP binding to HRas wildtype, primary screen, biochemical, bead-based flow cytometry, multiplex; GTPase HRas (Homo sapiens), P01112; AID 759, 2007; GST-Ras wt beads, Bodipy-FL-GTP binding; actives lie on both sides; 190,000 compounds, 0.14% hits; GTP binding activity, % at 10 µM;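 active = GTP binding activity at least 20% away from the 100% baseline, either lowered as inhibitor or raised as activator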
Target sequence (P01112 whole entry, looked up): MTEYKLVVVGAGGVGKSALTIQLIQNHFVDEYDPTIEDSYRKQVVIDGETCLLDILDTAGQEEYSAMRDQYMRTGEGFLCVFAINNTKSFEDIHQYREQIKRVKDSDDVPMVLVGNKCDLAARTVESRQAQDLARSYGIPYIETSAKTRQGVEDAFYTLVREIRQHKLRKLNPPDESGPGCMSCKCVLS
Rac1 mut GTP – GTP binding modulators of activated mutant Rac1, primary screen, biochemical, bead-based flow cytometry, multiplex, fluorescent GTP | Ras-related C3 botulinum toxin substrate 1 (Homo sapiens), P63000 | GST-Rac1 activated beads; actives lie on both sides; 100% means binding = to untreated wells | percent activity (GTP binding), % at 10 µM | 190,000 compounds, 0.11% hits | AID 764, 2007;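 active = GTP binding at least 20 percentage points away from the 100% baseline, in either direction, so actives lie on both sides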
Each line names hits and unclear results; the compound was inactive in the other large screens; [ ] = dose if it differs, or a comment.

CCC(C)NC(=O)c1c(N)n(CCCOC)c2nc3ccccc3nc12 (centres undefined)	none
COc1cccc(C(=O)C2CCCN(Cc3cccc4c3OCO4)C2)c1 (centres undefined)	none
O=c1[nH]c(=S)[nH]c(O)c1N=Nc1cc2c(cc1[N+](=O)[O-])OCO2	Cdc42 wt 79, Rac1 mut GTP 79
O=C(CSC1c2ccccc2-c2ccccc21)N/N=C/c1ccccc1O	none
COc1ccc(-c2cc(=NCCCCCC(=O)O)c3cc(C)ccc3o2)cc1	Rab2 wt GTP 70, Cdc42 wt 69, Rac1 wt GTP bind 71, HRas wt GTP bind 73
CCCC(=O)NC(Oc1ccc(C(C)=O)cc1)C(Cl)(Cl)Cl (centres undefined)	none
COCCCn1c(N)c(C(=O)Nc2sc3c(c2C(=O)OC)CCCC3)c2nc3ccccc3nc21	Rab2 wt GTP 66, Cdc42 wt 67, HRas wt GTP bind 65
Cc1cc(C)cc(N2C(=O)NC(=O)/C(=C\C=C\c3ccco3)C2=O)c1	Cdc42 wt 78, Rac1 wt GTP bind 78
O=c1[nH]c(=S)[nH]c(O)c1N=Nc1ccc2c(c1)OCO2	none
CC(Oc1ccc(-c2ccccc2)cc1)C(=O)O (centres undefined)	Rab7 wt GTP bind 126[activator], Rab2 wt GTP 141[activator], Cdc42 wt 161[activator], Rac1 wt GTP bind 157[activator], HRas wt GTP bind 137[activator], Rac1 mut GTP 130[activator]
CC1(C)CC(n2[nH]c(=O)c3c2NC(=O)CSC3c2ccccc2)CCO1 (centres undefined)	Rab2 wt GTP 75
Cc1ccc(C2SCC(=O)Nc3c2c(=O)[nH]n3C2CCOC(C)(C)C2)cc1 (centres undefined)	none
